Data on 31 compounds can be found in PubChem BioAssay AID488893 (Broad Institute, 2010).

Results with a measured potency or affinity are listed apart. Active and inactive are the calls of the source.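 The calls were made as follows: active = falling signal whose fitted half-maximal dose is at most ten times the top valid tested dose; inconclusive = flat curve with 30 to 70% inhibition, or poor fit; inactive = the rest, including changes in the wrong direction.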

The nature of this assay: Candida albicans growth inhibition, compound alone, dose response, counter-screen for antifungal drug resistance project, CaCi-2 strain, Alamar Blue, dry powder, set 2 (AID 488893). Particulars: C. albicans CaCi-2 (fluconazole-resistant clinical isolate) growth, Alamar Blue fluorescence, 48 h; series mostly up to 26 µM. In general terms: Counterscreens check selectivity or assay interference.
For the compound `O=C(c1ccc(Cl)cc1)N1CCN(c2cccnc2)CC1`, the outcome was inactive.
With `O=C(c1ccc(Cl)cc1)N1CCNCC1`, the call was inactive.
To `COc1ccc2c(N3CCN(C(=O)c4ccc(Cl)cc4)CC3)ccnc2c1` belongs “inactive”; to `O=C(c1ccc(Cl)cc1)N1CCN(c2ncnc3ccccc23)CC1`, “inactive”; to `O=C(O)Cn1nc(-c2ccccc2)c2ccccc21`, “inactive”.
For the compound `COc1ccnc(N2CCN(C(=O)c3ccc(Cl)cc3)CC2)c1`, the compound was classed as inactive.
On to `O=C(c1ccc(Cl)cc1)N1CCN(c2ccccn2)CC1`, for which the compound was classed as inactive.
To `O=C(c1ccc(Cl)cc1)N1CCN(c2ncnc3nc[nH]c23)CC1` belongs “inactive”.
To `O=C(c1ccc(Cl)cc1)N1CCN(c2ccnc3ccc(Cl)cc23)CC1` belongs “inactive”; to `Cc1cc(N2CCN(C(=O)c3ccc(Cl)cc3)CC2)c2ccccc2n1`, “inactive”.
For `CC(C)C(=O)N1CCN(c2ccnc3cc(Cl)ccc23)CC1`, the result was inactive.
For the compound `O=C(c1ccc(Cl)cc1)N1CCN(c2ccncc2)CC1`, the call was inactive.
In the case of `O=C(c1ccc(Cl)nc1)N1CCN(c2ccnc3cc(Cl)ccc23)CC1` it was “inactive”.
Take `CC1CN(c2ccnc3cc(Cl)ccc23)CCN1C(=O)c1ccc(Cl)cc1` (stereo unspecified): the compound was classed as inactive.
Consider `CCCC(=O)N1CCN(c2ccnc3cc(Cl)ccc23)CC1`, for which the call was inactive.
To `O=C(C1CCC1)N1CCN(c2ccnc3cc(Cl)ccc23)CC1` belongs “inactive”; to `O=C(c1ccc(Cl)cc1)N1CCN(c2ccnc3ccccc23)CC1`, “inactive”; to `Cc1cc(N2CCN(C(=O)c3ccc(Cl)cc3)CC2)c2ccc(F)cc2n1`, “inactive”.
To `O=C(Nc1ccc(Cl)cc1)N1CCN(c2ccnc3cc(Cl)ccc23)CC1` belongs “inactive”; to `O=C(c1ccc(Cl)cc1)N1CCN(c2ccnc3cc(Cl)ccc23)CC1`, “inactive”; to `O=C(c1ccccc1Cl)N1CCN(c2ccnc3cc(Cl)ccc23)CC1`, “inactive”.
Regarding `COc1cccc2c(N3CCN(C(=O)c4ccc(Cl)cc4)CC3)cc(C)nc12`, the compound was called inactive.
In the case of `O=C(C1CCCC1)N1CCN(c2ccnc3cc(Cl)ccc23)CC1` it was “inactive”; in that of `Clc1ccc2c(N3CCNCC3)ccnc2c1`, “inactive”; in that of `O=C(c1ccc(Cl)cc1)N1CCCN(c2ccnc3cc(Cl)ccc23)CC1`, “inactive”.
In the case of `CC(C)CC(=O)N1CCN(c2ccnc3cc(Cl)ccc23)CC1` it was “inactive”.
On to `N#Cc1ccc(N2CCN(C(=O)c3ccc(Cl)cc3)CC2)nc1`, for which the result was inactive.
Consider `O=C(c1cccc(Cl)c1)N1CCN(c2ccnc3cc(Cl)ccc23)CC1`, for which the outcome was inactive.
In the case of `O=C(c1ccc(Cl)cc1)C1CCN(c2ccnc3cc(Cl)ccc23)CC1` it was “inactive”; in that of `O=C(C1CCCCC1)N1CCN(c2ccnc3cc(Cl)ccc23)CC1`, “inactive”.
To `O=C(c1ccc(Cl)cn1)N1CCN(c2ccnc3cc(Cl)ccc23)CC1` belongs “inactive”.
